Screening data as filed in PubChem.
NALP3 yeast inh = NALP3 inflammasome inhibitors in reconstituted yeast, primary screen, luminescence, uHTS; inhibition, % at 10 µM; Yeast reconstituted NLRP3/ASC/caspase-1, beta-gal luminescence, 24 h; AID 2825, 2010; 0.39% of 330,000 active;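 active means inhibition of 50% or more; inactive means inhibition below 50%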;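 further: plate controls were induced DMSO wells for no effect and uninduced yeast grown without galactose for full effect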
NALP1 yeast inh = NALP1 inflammasome inhibitors in reconstituted yeast, colorimetric, S. cerevisiae, triplicate retest | S. cerevisiae NALP1/ASC/caspase-1 growth, X-gal OD620, 72 h | inhibition, % at 10 µM | 0.61% of 280,000 active; in the data active means inhibition mostly above about 24%, no sharp cut-off; inactive means mostly below about 32%
tim10-1 inh = growth inhibitors of tim10-1 mutant yeast, primary screen, luminescence, uHTS; S. cerevisiae tim10-1 ts strain growth, BacTiter-Glo, 24 h; inhibition, % at 20 µM; 2.2% of 330,000 active; AID 463190, 2010;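 active means inhibition of at least 40%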;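 further: mutant grown at 25 °C; 0% = DMSO wells with yeast and 100% = wells holding no yeast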
tim23-1 inh = growth inhibitors of tim23-1 mutant yeast, primary screen, luminescence, uHTS; S. cerevisiae tim23-1 growth, BacTiter-Glo luminescence, 24 h; 1.3% of 330,000 active; inhibition, % at 20 µM; AID 463212, 2010;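 active means growth inhibition of the mutant yeast at or above 50%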;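 further: temperature-sensitive mutant grown at 25 °C; plate controls were DMSO-treated mutant yeast for no effect and medium wells lacking yeast for full effect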
SKKanGAS inh = S. pyogenes SKKanGAS growth inhibitors in kanamycin, primary screen, streptokinase expression inhibitor project, SKKanGAS strain, BacTiter-Glo luminescence | inhibition, % at 7.5 µM | 6 h | AID 1662, 2009 | 1.3% of 300,000 active;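 active means mean replicate score, as percent of positive control median, at least 50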;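 further: strain carries kanamycin resistance gene driven by streptokinase promoter and grows in 40 µg/ml kanamycin; loss of luminescence reflects streptokinase promoter inhibition or plain growth inhibition; 0% = median of DMSO wells and 100% = positive control at its reference dose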
TIM10 inh = growth inhibitors of isogenic TIM10 control yeast, primary screen, counter-screen for tim10-1 yeast inhibitor project, luminescence, uHTS. 1.4% of 330,000 active. S. cerevisiae TIM10 strain growth, BacTiter-Glo luminescence, 24 h. inhibition, % at 10 µM;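 active means inhibition of 40% or more at the single tested concentration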;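 further: wild-type TIM10 isogenic control strain grown at permissive 25 °C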
tim10 confirm = growth inhibitors of wild-type TIM10 yeast, confirmation, counter-screen for tim10-1 synthetic lethality project, single concentration, luminescence, S. cerevisiae | S. cerevisiae tim10 strain growth, BacTiter-Glo luminescence, 24 h | inhibition, % at 10 µM | 63% of 4,600 active | shares compounds with TIM10 inh;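 active means inhibition of yeast growth at or above a set limit in either of two replicates at 10 µM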;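 further: this counterscreen used the strain with wild-type TIM10; 0% = yeast with DMSO and 100% = medium wells lacking yeast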
Starred values were filed as active, the others as inactive; / = no result shown. A selection: hits, their analogues and other compounds. The true share with any hit is near 4.9%.

SMILES	NALP3 yeast inh	NALP1 yeast inh	tim10-1 inh	tim23-1 inh	SKKanGAS inh	TIM10 inh	tim10 confirm
CC(=O)Nc1ccc(C(=O)OCc2ccc(Br)cc2)cc1	29.1	15.9	34.4	46.2	-5.0	40.9*	34.8*
c1ccc(-c2noc(CN3CCN(c4ccccc4)CC3)n2)cc1	1.8	-0.5	5.0	22.8	-8.0	0.1	/
Cc1ccc(N=Cc2c(O)ccc3ccccc23)cc1F	15.8	21.6	22.8	37.9	7.0	23.3	/
Cc1sc2ncnc(SCC(=O)NC(=O)NCc3ccco3)c2c1C	19.5	25.4	-8.2	-24.3	0.2	50.4*	-0.2
CCN(CC)c1ccc(-n2c(C)c(C(C)=O)c(C(C)=O)c2C)cc1	8.5	-2.1	37.5	40.6	3.6	43.6*	18.6
CC(C)(C)C1CCC(=NNC(=S)Nc2cccnc2)CC1 (configuration not stated)	14.3	1.8	39.4	47.9	-3.2	44.2*	34.8*
CCCC(=O)Nc1cccc(-c2nc3ccccc3o2)c1	39.8	9.0	25.3	-8.0	-1.5	47.4*	11.6
CCC(=O)n1nc(-c2ccccc2)nc1N	15.4	2.4	6.4	-1.2	-5.3	4.7	/
O=C(COc1cc(Cl)ccc1Cl)N1CCNC1=O	21.9	/	12.0	12.9	/	0.9	/
CCNC(=O)N(CCOC)CC1CCCN(C2Cc3ccccc3C2)C1 (configuration not stated)	17.3	15.7	-15.1	-6.6	-4.7	51.0*	-7.8
N/C(=N\OC(=O)Cc1ccc([N+](=O)[O-])cc1)c1ccc([N+](=O)[O-])cc1	18.9	14.0	7.4	28.4	-1.3	11.0	/
Cc1sc2ncnc(N3CCC(C(=O)Nc4ccc(Cl)c(Cl)c4)CC3)c2c1C	13.5	/	26.6	18.1	/	18.6	/
Cc1ccc(-n2nc3c(=O)n(CC(=O)NC4CCCCC4)nc(C)c3c2C)cc1	7.4	22.1	9.6	7.0	-0.7	10.3	/
O=[N+]([O-])c1ccccc1S(=O)(=O)N1CCCC(C(F)(F)F)C1 (configuration not stated)	9.2	15.9	-12.7	8.6	19.5	2.2	/
Cc1ccc(N(C)S(=O)(=O)c2cccc(C(=O)NCCCN3CCCC3=O)c2)cc1	17.6	/	5.8	11.4	/	9.2	/
O=C(CN1CCN(c2ccccc2O)CC1)Nc1cc(S(=O)(=O)N2CCCC2)ccc1Cl	24.0	/	3.8	19.6	/	-14.9	/
O=C(O)CCCNc1cc(N2CCC3(CC2)OCCO3)c2noc3c2c1C(=O)c1ccccc1-3	14.0	1.8	39.1	29.2	/	8.6	/
CCC(=Nc1ccccc1OC)C1=C(O)CC(c2ccccc2)CC1=O (configuration not stated)	37.7	-7.1	1.8	22.6	-5.0	11.2	/
O=C(c1ccccc1)N1N=C(C(F)(F)F)CC1(O)c1ccc(F)cc1 (configuration not stated)	1.3	5.4	0.2	36.7	-15.1	67.2*	22.8
O=C(Nc1ccc2c(c1)nc1n2CCOC1)c1ccccc1	10.4	-10.1	34.7	44.0	-5.6	63.3*	46.5*
Cc1ccc(C(=O)NCc2ccc3c(c2)OCO3)c(C)c1	27.0	4.3	-4.4	4.1	-3.8	66.9*	8.4
Cc1cccc(C(=O)OCC(=O)NCc2cccs2)c1	31.8	-1.8	19.8	26.7	-11.5	8.0	/
COc1ccc(C(=O)Nc2ccc3c(c2)nc2n3CCSC2)cc1	11.7	3.4	10.5	35.1	-3.6	50.9*	41.5*
CCC(C)(C)C1CCc2[nH]nc(C(=O)N/N=C(\C)c3ccco3)c2C1 (configuration not stated)	-5.7	-2.6	30.8	47.2	3.3	44.6*	24.9
Oc1[nH]c2ccccc2c1N=Nc1nc(Nc2ccccc2)nc(N2CCOCC2)n1	8.8	/	17.6	12.7	40.8	10.7	/
Cc1cccc(OCc2nc(C#N)c(N3CC(C)CC(C)C3)o2)c1 (configuration not stated)	6.6	39.2	26.9	17.5	12.4	0.2	/
CCCCN(CCCC)C(=S)NC(=O)c1ccccc1Cl	28.7	22.3	38.9	43.8	-6.8	47.7*	-16.5
CN(C(=O)COC(=O)c1ccc(Br)c(S(=O)(=O)N2CCOCC2)c1)C1CCCCC1	7.8	/	13.0	26.5	/	3.4	/
